# Reference: the supplement of paper PMC6522484
# ± gives the standard deviation of the averaged measurements.
# Assays:
# DLD1 [1] = experiment: cell viability (CellTiter-Glo) relative to plate median (fraction of plate median); higher = more viable cells; details: 5 µM; treatment time 24 h; reporter: 7TFP
# How it was run: (§1)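 For this screen, colorectal cancer cell lines carrying stable lentiviral TCF/Wnt firefly luciferase reporters, either 7TFP or TCF4/Wnt, were seeded into 384-well plates. A day's wait of 24 h preceded addition of library compounds at a final 5 µM, which stayed on the cells for 24 h. Firefly luciferase or CellTiterGlo luminescence, read on parallel plates, was normalised to the plate median per well, and the reported value is the mean of two independent replicates.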
# HCT116 = experiment: as above; details: 5 µM; treatment time 24 h; reporter: TCF4/Wnt
# How it was run: as §1
# SW480 [2] = experiment: as above; details: 5 µM; treatment time 24 h; reporter: 7TFP
# How it was run: as §1
# DLD1 [3] = experiment: TCF/Wnt firefly luciferase reporter signal relative to plate median (fraction of plate median); higher = higher Wnt reporter signal; details: 5 µM; treatment time 24 h; reporter: 7TFP
# How it was run: as §1
# SW480 [4] = experiment: as above; details: 5 µM; treatment time 24 h; reporter: 7TFP
# How it was run: as §1
Structure (SMILES),cell viability (DLD1 [1]),cell viability (HCT116),cell viability (SW480 [2]),TCF/Wnt firefly luciferase reporter signal (DLD1 [3]),TCF/Wnt firefly luciferase reporter signal (SW480 [4])
CS(C)(=O)=O,1.01 ± 0.081,1.05 ± 0.071,0.962 ± 0.035,1.26 ± 0.071,1.05 ± 0.064
CC(=O)OCC(=O)[C@@]1(O)CC[C@H]2[C@@H]3CCC4=CC(=O)CC[C@]4(C)[C@H]3[C@@H](O)C[C@@]21C,1.04 ± 0.077,1.08 ± 0.057,1.04 ± 0.05,1.05,1.07 ± 0.064
CCC(O)CC1CCC(C(C)C(=O)OC(C)CC2CCC(C(C)C(=O)O)O2)O1 (stereo not given) [Bonactin],0.944 ± 0.027,0.941 ± 0.11,0.974 ± 0.0014,0.962 ± 0.054,0.87 ± 0.12
COc1c(O)cccc1O,0.99 ± 0.042,0.962 ± 0.17,1.01,1.16 ± 0.05,1.06 ± 0.021
CCN1CCCC1CNC(=O)c1cc(S(N)(=O)=O)ccc1OC (stereo not given),0.985 ± 0.064,0.954 ± 0.023,1.02 ± 0.071,1.06 ± 0.22,0.959 ± 0.072
COc1ccc(-c2cc(=O)c3c(O)c(OC)c(O[C@@H]4O[C@H](CO[C@@H]5O[C@@H](C)[C@H](O)[C@@H](O)[C@H]5O)[C@@H](O)[C@H](O)[C@H]4O)cc3o2)cc1,0.933 ± 0.087,0.951 ± 0.056,0.897 ± 0.056,1.07 ± 0.035,1.08 ± 0.021
NC(=O)NO,1.06 ± 0.09,1.05 ± 0.042,1.09 ± 0.028,1.03 ± 0.11,1.03 ± 0.12
CN(C)c1ccc2nc3ccc(=[N+](C)C)cc-3sc2c1,1 ± 0.052,0.878 ± 0.021,1.16 ± 0.071,1.06 ± 0.078,1.11 ± 0.021
C=C(C)[C@@H]1CC[C@]2(C(=O)O)CC[C@]3(C)[C@H](CC[C@@H]4[C@@]5(C)CC[C@H](O)C(C)(C)[C@@H]5CC[C@]43C)[C@@H]12,1.03 ± 0.021,1.09,1.005 ± 0.0071,1.055 ± 0.0071,1.01 ± 0.014
Cn1nnnc1SCC1=C(C(=O)O)N2C(=O)[C@@H](NC(=O)[C@H](O)c3ccccc3)[C@H]2SC1,1.05 ± 0.064,0.949 ± 0.03,1.01 ± 0.037,0.878 ± 0.03,0.989 ± 0.072
COC1=C(O)C(=O)c2c(cc3oc(C(C)=O)c(O)c3c2O)C1=O,1.03 ± 0.055,1.07 ± 0.064,0.985 ± 0.064,1.05 ± 0.11,0.949 ± 0.027
CC(=O)NS(=O)(=O)c1ccc(NC(=O)c2ccccc2C(=O)O)cc1,0.946 ± 0.047,0.905 ± 0.13,0.93 ± 0.035,1.04 ± 0.057,1.1 ± 0.042
NC(=O)N1c2ccccc2CC(=O)c2ccccc21,0.9 ± 0.09,0.847 ± 0.09,1.03 ± 0.014,1.06,1.1 ± 0.14
C[C@@H]1O[C@H]2O[C@@H]3[C@@H](C)OC(c4ccc5c(c4O)C(=O)c4ccc(C[C@@](C)(O)CC(=O)O)c(O)c4C5=O)C[C@H]3O[C@H]2CC1=O (stereo not given in full) [Fridamycin D],1.14 ± 0.099,0.942 ± 0.12,1.02 ± 0.021,1.14 ± 0.057,1.08 ± 0.021
CC(=O)O[C@H]1C[C@@H](OC(C)=O)C(C)(C)C2CC(=O)[C@]3(C)C(CC[C@@]4(C)[C@H](c5ccoc5)OC(=O)[C@H]5O[C@]543)[C@]21C (stereo not given in full),0.983 ± 0.0099,0.998 ± 0.046,1.02 ± 0.076,1.06 ± 0.11,1.03 ± 0.028
NCCNCCNCCN,1.03,0.986 ± 0.049,1.01 ± 0.064,0.999 ± 0.058,1.03 ± 0.052
Cc1cccc(C)c1NC(=O)C1CCCCN1C (stereo not given),1 ± 0.078,0.959 ± 0.1,0.971 ± 0.035,1.05 ± 0.035,1.04 ± 0.12
